Measurements reported in the supplement of paper PMC8007513.
Structures can show the parent of a compound that is named as a salt. ± gives the standard error. About 130 (10%) of roughly 1,300 compounds showed an effect of 50% or more. The entries come from a sample that favours strong results as a whole.

Test system: Trichoderma virens ATCC 9645
Assay: growth yield (OD600) with compound + IPBC relative to untreated control; higher = less growth inhibition
Details: compound concentration: 100 uM, IPBC concentration: 200 ng/ml
Outline: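 For each 96-well plate, 100 μl aliquots were prepared with Trichoderma virens ATCC 9645 spores suspended at 15,000 spores ml^−1 in potato dextrose broth. The spores had been harvested from potato dextrose agar plates after 7 days. Library compounds were present at 100 μM final, some wells also receiving a biocide at 200 ng ml^−1, and plates were grown at 30 °C with OD600 read on a BioTek EL800 at 40 h and 72 h. Reported growth, relative to the control lacking both agents, is the mean of duplicate screens.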

| SMILES | growth yield (40 h) [%] | growth yield (72 h) [%] |
| --- | --- | --- |
| CC(C)(C)C(=O)OCOC(=O)[C@@H]1N2C(=O)[C@@H](NC(=O)[C@H](N)c3ccccc3)[C@H]2SC1(C)C [Pivampicillin] + CCCCNC(=O)OCC#CI [3-iodo-2-propynyl butylcarbamate (IPBC)] | 125 ± 1.3 | 119.9 ± 0.73 |
| CC(=O)Oc1ccc(C(c2ccc(OC(C)=O)cc2)c2ccccn2)cc1 [Bisacodyl] + CCCCNC(=O)OCC#CI [3-iodo-2-propynyl butylcarbamate (IPBC)] | 76.2 ± 2.2 | 86.8 ± 2.1 |
| COc1ccc([C@@H]2CC(=O)c3c(O)cc(O[C@@H]4O[C@H](CO[C@@H]5O[C@@H](C)[C@H](O)[C@@H](O)[C@H]5O)[C@@H](O)[C@H](O)[C@H]4O)cc3O2)cc1O [Hesperidin] + CCCCNC(=O)OCC#CI [3-iodo-2-propynyl butylcarbamate (IPBC)] | 86.41 ± 0.64 | 92.6 ± 2.2 |
| CCCCCOC(=O)Nc1nc(=O)n([C@@H]2O[C@H](C)[C@@H](O)[C@H]2O)cc1F [Capecitabine] + CCCCNC(=O)OCC#CI [3-iodo-2-propynyl butylcarbamate (IPBC)] | 99.28 ± 0.48 | 98.58 ± 0.84 |
| CCCCN(CCCC)CCC(O)c1cc2c(Cl)cc(Cl)cc2c2cc(C(F)(F)F)ccc12 (stereo not given) [Halofantrine hydrochloride] + CCCCNC(=O)OCC#CI [3-iodo-2-propynyl butylcarbamate (IPBC)] | 13.8 ± 0.16 | 7.66 ± 1.1 |
| Cc1cccc(C)c1OCC(=O)N[C@@H](Cc1ccccc1)[C@@H](O)C[C@H](Cc1ccccc1)NC(=O)[C@H](C(C)C)N1CCCNC1=O [Lopinavir] + CCCCNC(=O)OCC#CI [3-iodo-2-propynyl butylcarbamate (IPBC)] | 108 ± 5.4 | 111 ± 5.1 |
| C/C(=C\C(=O)OCCCCCCCCC(=O)O)C[C@@H]1OC[C@H](C[C@@H]2O[C@H]2[C@@H](C)[C@H](C)O)[C@@H](O)[C@H]1O [Mupirocin] + CCCCNC(=O)OCC#CI [3-iodo-2-propynyl butylcarbamate (IPBC)] | 6.51 ± 1.4 | 43.4 ± 5.7 |
| CC[C@@]1([C@@H]2O[C@@H]([C@H]3O[C@@](O)(CO)[C@H](C)C[C@@H]3C)C[C@@H]2C)CC[C@H]([C@]2(C)CC[C@]3(C[C@H](O)[C@@H](C)[C@@H]([C@@H](C)[C@@H](OC)[C@H](C)C(=O)O)O3)O2)O1 [Monensin sodium salt] + CCCCNC(=O)OCC#CI [3-iodo-2-propynyl butylcarbamate (IPBC)] | 79.4 ± 9.8 | 89.6 ± 9.2 |
| OCCN(CCO)c1nc(N2CCCCC2)c2nc(N(CCO)CCO)nc(N3CCCCC3)c2n1 [Dipyridamole] + CCCCNC(=O)OCC#CI [3-iodo-2-propynyl butylcarbamate (IPBC)] | 44.5 ± 1.6 | 57.37 ± 0.52 |
| O=C(NCNC(=O)NC1C(=O)NC(=O)N1CO)NC1C(=O)NC(=O)N1CO (stereo not given) [Imidurea] + CCCCNC(=O)OCC#CI [3-iodo-2-propynyl butylcarbamate (IPBC)] | 89 ± 7 | 92.5 ± 5.5 |
| N=C(N)NS(=O)(=O)c1ccc(N)cc1 [Sulfaguanidine] + CCCCNC(=O)OCC#CI [3-iodo-2-propynyl butylcarbamate (IPBC)] | 89.6 ± 2.5 | 92.4 ± 2.6 |
| CC(Cc1cccc(C(F)(F)F)c1)NCCOC(=O)c1ccccc1 (stereo not given) [Benfluorex] + CCCCNC(=O)OCC#CI [3-iodo-2-propynyl butylcarbamate (IPBC)] | 56.4 ± 1.8 | 81.8 ± 1.5 |
| O=C(O)CCCC[C@@H]1SC[C@@H]2NC(=O)N[C@@H]21 [Biotin] + CCCCNC(=O)OCC#CI [3-iodo-2-propynyl butylcarbamate (IPBC)] | 85.3 ± 3.3 | 91.03 ± 0.84 |
| CN1CCCN(C(c2ccccc2)c2ccc(Cl)cc2)CC1 (stereo not given) [Homochlorcyclizine dihydrochloride] + CCCCNC(=O)OCC#CI [3-iodo-2-propynyl butylcarbamate (IPBC)] | 58.5 ± 2.2 | 89.9 ± 1.6 |
| CCN1CCCC(OC(=O)C(c2ccccc2)c2ccccc2)C1 (stereo not given) [Piperidolate hydrochloride] + CCCCNC(=O)OCC#CI [3-iodo-2-propynyl butylcarbamate (IPBC)] | 85.5 ± 1.6 | 94.08 ± 0.73 |
| NS(=O)(=O)c1cc(C(=O)O)cc(N2CCCC2)c1Oc1ccccc1 [Piretanide] + CCCCNC(=O)OCC#CI [3-iodo-2-propynyl butylcarbamate (IPBC)] | 98.3 ± 13 | 101 ± 6.5 |
| CCCCCCNC(=O)n1cc(F)c(=O)[nH]c1=O [Carmofur] + CCCCNC(=O)OCC#CI [3-iodo-2-propynyl butylcarbamate (IPBC)] | 21.9 ± 0.95 | 31.4 ± 0.32 |
| CN[C@H](CC(C)C)C(=O)N[C@H]1C(=O)N[C@@H](CC(N)=O)C(=O)N[C@H]2C(=O)N[C@H]3C(=O)N[C@H](C(=O)N[C@H](C(=O)O)c4cc(O)cc(O)c4-c4cc3ccc4O)[C@H](O)c3ccc(c(Cl)c3)Oc3cc2cc(c3O[C@@H]2O[C@H](CO)[C@@H](O)[C@H](O)[C@H]2O[C@H]2C[C@](C)(N)[C@H](O)[C@H](C)O2)Oc2ccc(cc2Cl)[C@H]1O [Vancomycin hydrochloride] + CCCCNC(=O)OCC#CI [3-iodo-2-propynyl butylcarbamate (IPBC)] | 84.2 ± 0.95 | 98.27 ± 0.52 |

| SMILES | growth yield (40 h) [%] | growth yield (72 h) [%] |
| --- | --- | --- |
| CCOc1cc(CC(=O)N[C@@H](CC(C)C)c2ccccc2N2CCCCC2)ccc1C(=O)O [Repaglinide] + CCCCNC(=O)OCC#CI [3-iodo-2-propynyl butylcarbamate (IPBC)] | 104 ± 7.3 | 104 ± 4.8 |
| Cc1cccc(N(C)C(=S)Oc2ccc3ccccc3c2)c1 [Tolnaftate] + CCCCNC(=O)OCC#CI [3-iodo-2-propynyl butylcarbamate (IPBC)] | 0 | 35.9 ± 0.84 |
| C=C1C[C@@H]2[C@H](CC[C@]3(C)C(=O)CC[C@@H]23)[C@@]2(C)C=CC(=O)C=C12 [Exemestane] + CCCCNC(=O)OCC#CI [3-iodo-2-propynyl butylcarbamate (IPBC)] | 63.5 ± 0.64 | 77.6 ± 1.5 |
| C[C@@H](O[C@H]1OCCN(Cc2n[nH]c(=O)[nH]2)[C@H]1c1ccc(F)cc1)c1cc(C(F)(F)F)cc(C(F)(F)F)c1 [Aprepitant] + CCCCNC(=O)OCC#CI [3-iodo-2-propynyl butylcarbamate (IPBC)] | 113 ± 12 | 104 ± 8.8 |
| Cc1cccc(CN2CCN(C(c3ccccc3)c3ccc(Cl)cc3)CC2)c1 (stereo not given) [Meclozine dihydrochloride] + CCCCNC(=O)OCC#CI [3-iodo-2-propynyl butylcarbamate (IPBC)] | 3.02 ± 1.1 | 3.78 ± 0.63 |
| CC[C@H]1OC(=O)[C@H](C)[C@@H](O[C@H]2C[C@@](C)(OC)[C@@H](O)[C@H](C)O2)[C@H](C)[C@@H](O[C@@H]2O[C@H](C)C[C@H](N(C)C)[C@H]2O)[C@](C)(O)C[C@@H](C)[C@@H]2N[C@@H](COCCOC)O[C@H]([C@H]2C)[C@]1(C)O [Dirithromycin] + CCCCNC(=O)OCC#CI [3-iodo-2-propynyl butylcarbamate (IPBC)] | 89 ± 9.5 | 94.9 ± 6.4 |
| O=C(NCC(O)CO)c1c(I)c(C(=O)NCC(O)CO)c(I)c(N(CCO)C(=O)CO)c1I (stereo not given) [Ioversol] + CCCCNC(=O)OCC#CI [3-iodo-2-propynyl butylcarbamate (IPBC)] | 103 ± 18 | 98 ± 13 |
| CNCC[C@@H](Oc1cccc2ccccc12)c1cccs1 [(R)-Duloxetine hydrochloride] + CCCCNC(=O)OCC#CI [3-iodo-2-propynyl butylcarbamate (IPBC)] | 61.6 ± 3.8 | 90.3 ± 0.1 |
| CN(C)/N=N/c1[nH]cnc1C(N)=O [Dacarbazine] + CCCCNC(=O)OCC#CI [3-iodo-2-propynyl butylcarbamate (IPBC)] | 86.25 ± 0.48 | 93.03 ± 0.52 |
| CCCc1cc(=O)[nH]c(=S)[nH]1 [Propylthiouracil] + CCCCNC(=O)OCC#CI [3-iodo-2-propynyl butylcarbamate (IPBC)] | 90.1 ± 11 | 93 ± 6.4 |
| C#C[C@]1(O)CC[C@H]2[C@@H]3CCC4=CC(=O)CC[C@@H]4[C@H]3CC[C@@]21C [Norethindrone] + CCCCNC(=O)OCC#CI [3-iodo-2-propynyl butylcarbamate (IPBC)] | 55.1 ± 1.4 | 83.06 ± 0.63 |
| Cc1cccc(Nc2ccncc2S(=O)(=O)NC(=O)NC(C)C)c1 [Torsemide] + CCCCNC(=O)OCC#CI [3-iodo-2-propynyl butylcarbamate (IPBC)] | 95.3 | 114 ± 17 |
| CC(C(=O)O)c1ccc(C(=O)c2ccccc2)s1 (stereo not given) [Tiaprofenic acid] + CCCCNC(=O)OCC#CI [3-iodo-2-propynyl butylcarbamate (IPBC)] | 77.83 ± 0.32 | 83.38 ± 0.32 |
| O=C([O-])c1ccccc1-c1c2cc(Br)c(=O)cc-2oc2[c]([Hg+])c([O-])c(Br)cc12.[Na+].[Na+].[OH-] [Merbromin] + CCCCNC(=O)OCC#CI [3-iodo-2-propynyl butylcarbamate (IPBC)] | 5.4 ± 0.64 | 3.99 ± 0.21 |
| CN1CCN(C(c2ccccc2)c2ccc(Cl)cc2)CC1 (stereo not given) [Chlorcyclizine hydrochloride] + CCCCNC(=O)OCC#CI [3-iodo-2-propynyl butylcarbamate (IPBC)] | 76.9 ± 1.6 | 91.6 ± 2.6 |
| CNCCc1ccccn1 [Betahistine mesylate] + CCCCNC(=O)OCC#CI [3-iodo-2-propynyl butylcarbamate (IPBC)] | 88 ± 8.3 | 92 ± 5.6 |
| O=C1CCc2ccc(OCCCCN3CCN(c4cccc(Cl)c4Cl)CC3)cc2N1 [Aripiprazole] + CCCCNC(=O)OCC#CI [3-iodo-2-propynyl butylcarbamate (IPBC)] | 81.8 ± 2.1 | 94.2 ± 1.5 |
